# Reference: PubChem BioAssay AID1920062 (Sanford-Burnham Center for Chemical Genomics, 2024)
# In all, about 370,000 compounds went through this assay and about 400 (0.11%) were called active. Shown is part of a subset that was picked to be rich in actives. Values without a mark were called inactive.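 The calls were made as follows: active = activation at 10 µM reaching about 35% in either raw or pattern-adjusted values (limit read from the data); inactive = the rest.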
# Target: Atrial natriuretic peptide receptor 2 (Homo sapiens) (UniProt P20594)
# Sequence (P20594 whole entry, looked up): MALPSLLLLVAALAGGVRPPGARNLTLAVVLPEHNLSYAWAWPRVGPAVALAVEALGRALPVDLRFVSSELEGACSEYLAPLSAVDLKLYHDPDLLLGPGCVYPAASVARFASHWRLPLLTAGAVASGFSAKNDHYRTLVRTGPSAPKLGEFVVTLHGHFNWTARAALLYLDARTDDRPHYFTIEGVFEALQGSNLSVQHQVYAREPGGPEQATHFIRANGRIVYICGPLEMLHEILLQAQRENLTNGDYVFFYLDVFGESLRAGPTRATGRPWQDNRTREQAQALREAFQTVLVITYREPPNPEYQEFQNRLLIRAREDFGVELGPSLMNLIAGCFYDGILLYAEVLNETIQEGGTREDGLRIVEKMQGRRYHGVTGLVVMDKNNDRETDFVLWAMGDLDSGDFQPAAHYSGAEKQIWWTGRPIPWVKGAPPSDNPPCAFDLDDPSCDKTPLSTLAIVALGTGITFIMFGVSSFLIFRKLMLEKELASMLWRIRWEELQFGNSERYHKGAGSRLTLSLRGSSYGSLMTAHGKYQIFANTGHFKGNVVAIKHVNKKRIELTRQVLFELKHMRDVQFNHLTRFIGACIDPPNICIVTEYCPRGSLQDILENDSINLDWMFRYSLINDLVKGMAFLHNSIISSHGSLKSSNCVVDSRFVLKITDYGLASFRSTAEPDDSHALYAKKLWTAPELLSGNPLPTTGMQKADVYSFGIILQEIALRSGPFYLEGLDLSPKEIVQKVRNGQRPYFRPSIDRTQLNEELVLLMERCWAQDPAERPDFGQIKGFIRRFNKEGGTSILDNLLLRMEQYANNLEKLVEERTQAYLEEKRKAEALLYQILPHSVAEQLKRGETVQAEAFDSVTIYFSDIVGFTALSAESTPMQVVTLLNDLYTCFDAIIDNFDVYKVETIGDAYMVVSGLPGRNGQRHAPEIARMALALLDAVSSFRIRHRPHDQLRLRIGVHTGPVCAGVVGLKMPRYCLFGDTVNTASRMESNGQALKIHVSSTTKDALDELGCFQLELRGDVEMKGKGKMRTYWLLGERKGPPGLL
# Experiment: human GC-B receptor activators, primary screen, HEK293 GC-B cells, cGMP TR-FRET, EC30 CNP (AID 1920062)
# Details: at 10 µM, active compounds read high, 0% at EC30 CNP, 100% saturating CNP
row,SMILES,activation
1,Cc1ccc(C(=O)N2CCCC(c3ccccc3)=N2)cc1,2.95%
2,COc1ccc(OC)c(-n2nnnc2SCC(=O)Nc2cc(C)ccc2OC)c1,-3.61%
3,Cc1cc(C)n(-c2nc(O)cc(=O)[nH]2)n1,6.13%
4,Cc1ccsc1C(=O)NCCc1ccco1,1.1%
5,O=C(OCCN1C(=O)c2ccccc2C1=O)[C@@H]1CC(O)CN1S(=O)(=O)c1ccccc1[N+](=O)[O-] (some centres undefined),-3.1%
6,O=Cc1c(Cl)cccc1Cl,-13.9%
7,COc1ccc(CSc2nc(N3CCOCC3)c3c(c2C#N)CC(C)(C)OC3)cc1,48.4% (active)
8,CCCC(c1nnnn1C(C)(C)C)N1CCN(Cc2ccccc2)CC1 (centres undefined),-1.17%
9,N#CC1(NC(=O)COc2ccc3oc4ccccc4c3c2)CCCCC1,-3.84%
10,CC(=O)Nc1ccc(S(=O)(=O)NC2(C(F)(F)F)C(=O)Nc3c2c(=O)[nH]c(=O)n3Cc2ccccc2)cc1 (centres undefined),-0.18%
11,Cc1ccc(NS(=O)(=O)c2ccc(C(=O)NCCCN3CCOCC3)cc2)cc1,1.4%
12,C/C(Cl)=C\Cn1c(Nc2cccc(C)c2)nc2c1c(=O)n(C)c(=O)n2C,45.4% (active)
13,Cc1oc2nc(SCC(=O)Nc3ccc(S(N)(=O)=O)cc3)nc(NC(=O)c3ccccc3)c2c1C,-7.74%
14,N#Cc1ccccc1S(=O)(=O)N1CCN(Cc2c(O)ccc3ccccc23)CC1,2.67%
15,Cc1ccc(C(=O)N2CCCC2)c(F)c1F,0.58%
16,OC(CCl)CCl,-3.1%
17,CCC(C)(C)NC(=O)C(c1cccc(OC)c1OC)N(CC(C)C)C(=O)CCC(=O)Nc1cc(C)on1 (centres undefined),-7.74%
18,CC1CCCCC12NC(=O)N(CC(=O)Nc1ccc(S(=O)(=O)Nc3ncccn3)cc1)C2=O (centres undefined),1.08%
19,CCOC(=O)C1CCN(C(=O)Cc2c(C(=O)O)[nH]c3ccccc23)CC1,-0.71%
20,C=CCC1(CC=C)CCCN1C(=O)c1cc(COc2ccc(-n3cncn3)cc2)on1,-1.1%
21,CCN(C(=O)COC(=O)c1c(NC(C)=O)sc(C)c1C)C1CCS(=O)(=O)C1 (centres undefined),-6.94%
22,Cc1ccc(C)n1-c1ccncc1,1.81%
23,O=C(/C=C/[C@H]1O[C@@H](n2cnc3c(NC(=O)c4ccccc4)ncnc32)[C@H](O)[C@@H]1O)NCc1ccccc1,-3.16%

row,SMILES,activation
1,Cc1ccccc1C1=NC(C(F)(F)F)(C(F)(F)F)c2c(n(-c3ccc(F)cc3)c(=O)[nH]c2=O)N1,-3.86%
2,CCn1c(=O)c([N+](=O)[O-])c(NCc2ccc3c(c2)OCO3)c2ccccc21,38.9% (active)
3,O=C(Cc1ccc(-n2c(=O)c3sccc3n(Cc3ccc(F)cc3)c2=O)cc1)NCc1ccco1,6.68%
4,Cc1ccc(CNC(=O)C(=O)c2cn(CC(=O)N3CCOCC3)c3ccccc23)cc1,-3.39%
5,Cc1ccc(S(=O)(=O)N2CCOCC2)cc1NC(=O)CSc1nnc(N)s1,-3.12%
6,COc1cc(CCC(=O)N2CCN(c3ccccc3Cl)CC2)cc(OC)c1OC,-3.86%
7,Nc1c(C(=O)NCc2ccccc2)sc2nc3c(cc12)C(=O)CCC3,41.5% (active)
8,CC(Oc1ccc(F)cc1F)C(=O)/C=C/N(C)C (centres undefined),1.84%
9,COc1ccnc2c1c(=O)n(Cc1cccc(F)c1)c(=O)n2C,9.01%
10,Nc1ncnc(Nc2cccc(Cl)c2Cl)n1,1.89%
11,Cc1nnc(NC(=O)CSc2nc(C3CCCCC3)nc3ccccc23)s1,3.79%
12,CN(C)C(=O)c1cccc(-c2cnc3sc(NCc4ccc5c(c4)OCO5)nn23)c1,43% (active)
13,Cc1cccc(C(=O)NC2CCN(CC(=O)Nc3cccc(Cl)c3)CC2)c1,1.44%
14,Cc1ccccc1C(=O)OC1OC(=O)C(Cl)=C1Nc1ccccc1 (centres undefined),2.61%
15,CC(C)(C)c1ccc(C(=O)NCC(=O)OCN2C(=O)c3ccccc3C2=O)cc1,-3.65%
16,CN1CCN(S(=O)(=O)c2ccc(NC(=O)C3CCCO3)cc2)CC1 (centres undefined),1.58%
17,CCC/C(C)=N\Nc1nc2c(c(=O)n(C)c(=O)n2C)n1C,-1.79%
18,CCOC(=O)C1(Cc2ccccc2C)CCCN(C(=O)CN2C(=O)CSC2=O)C1 (centres undefined),1.31%
19,CCCc1c(C)nc2scc(-c3ccc(Cl)cc3)n2c1=O,3.02%
20,CC(=O)C[C@H](O)CC(=O)[C@@H]1OC(=O)[C@@H](C)C/C=C\Cc2ccccc21,5.5%
21,CCCCn1c(N)c(N2CCOCC2)c(=O)n(CC(=O)NCCc2ccccc2)c1=O,0.41%
22,O=C(CCSc1ccccc1)N1CCN(c2ccccc2F)CC1,-0.35%
23,COc1ccc(S(=O)(=O)N2CCOCC2)cc1NC(=O)CSc1cc(C)ccc1C,-3.41%

row,SMILES,activation
1,Cc1cccc(N(C(=O)Cc2cccs2)C(C(=O)NCc2ccco2)c2ccncc2)c1 (centres undefined),-16%
2,Cc1ccc(CSc2ccc(S(=O)(=O)N3CCCCC3)cn2)cc1,-1.29%
3,COC(=O)c1ccc([C@@H](O)[C@H](C)C(=O)CC(=O)OC(C)(C)C)cc1,5.42%
4,CC(C)C(NC(=O)c1c(F)cccc1F)C(=O)NNC(=O)c1ccccc1 (centres undefined),3.58%
5,Cc1c2cnn(CC(=O)NCc3ccccn3)c(=O)c2c(C)n1Cc1ccc(Cl)cc1,0.59%
6,Cc1ccc(NC(=O)CSCC(=O)N2CCOCC2)cc1,2.72%
7,CC(CCc1ccc(O)cc1)NCc1ccc(Cl)cc1Cl (centres undefined),-2.85%
8,CCOC(=O)c1ccccc1NC(=O)COC(=O)C(Cc1c[nH]c2ccccc12)NC(C)=O (centres undefined),-17.1%
9,CC1=NN(/C(=N\c2nnc(C)s2)Nc2ccccc2)[C@H](c2ccc(C)cc2)S1,-13.9%
10,COC(=O)c1cc(S(=O)(=O)N2CCN(C(=O)C3CCCO3)CC2)cn1C (centres undefined),-2.49%
11,COc1ccccc1CCCNC(=O)C1CCC(=O)N(CCN2CCOCC2)C1 (centres undefined),0.93%
12,COc1ccc(S(=O)(=O)N2CCOCC2)cc1NC(=O)CSc1nnc(NC2CC2)s1,56.9% (active)
13,COc1ccc(OC)c(NC(=O)c2cnn(-c3ccccc3Cl)c2NC(=O)c2ccco2)c1,-0.32%
14,COC(=O)c1ccc2nc(-c3ccc(Cl)cc3)c(Cc3cccc(F)c3)n2c1,41.9% (active)
15,O=C(NCc1ccc2c(c1)OCO2)c1sccc1Br,8.92%
16,O=C1Nc2ccccc2NC(c2ccc3c(c2)OCO3)=C1N(Cc1ccc(F)cc1)C(=O)c1ccco1,-16.8%
17,CC(=O)Nc1cccc(-c2cc(NC(C)=O)c3ncc(-c4ccccc4)n3c2)c1,5.87%
18,CC(C)n1c(-c2ccncc2)n[nH]c1=S,5.74%
19,Nn1c(SCC(=O)Nc2ccc(S(N)(=O)=O)cc2)nnc1-c1n[nH]c2c1CCC2,-3.98%
20,O=C(Oc1ccc(C(=S)N2CCOCC2)cc1)c1ccc(F)cc1,-0.5%
21,COC(=O)c1ccc2nc(C3CCCCC3)c(Cc3cccc(F)c3)n2c1,3.29%
22,O=C1CC(=O)Nc2cc(S(=O)(=O)N3CCN(c4cccc(C(F)(F)F)c4)CC3)ccc2N1,1.05%
23,COc1ccc(-n2c(SCC(=O)Nc3ccc4c(c3)OCCO4)nnc2-c2ccc(Cl)cc2)cc1,-4.33%

row,SMILES,activation
1,CCOc1ccc(-n2cnc3c(=O)[nH]c(N)nc32)cc1,20.7%
2,CCCCn1c(N)c(N(CC(C)C)C(=O)c2cccc(S(=O)(=O)N3CCN(C(C)=O)CC3)c2)c(=O)[nH]c1=O,4.82%
3,CCN(CC)C(=O)C(=O)c1cn(CC(=O)NCc2ccc3c(c2)OCO3)c2ccccc12,-1.28%
4,COC(=O)c1ccc2nc(-c3ccc(C)cc3)c(Cc3ccc(OC)cc3C)n2c1,17.2%
5,COC(=O)c1ccc2nc(-c3ccc(F)cc3)c(Cc3ccc(C)cc3)n2c1,41.9% (active)
6,O/N=C(\c1ccc2c(c1)OCCO2)C1CCCCC1,0.81%
7,CCCOc1ccc(CN(CCO)CCO)cc1C(=O)OC,3.92%
8,CC1(C)O[C@@H]2[C@H](O1)[C@@H](COS(=O)(=O)O)O[C@H]2n1cnc2c(=O)[nH]cnc21,9.84%
9,N#Cc1ccc(C(=O)Nc2nc(-c3cccs3)c(C(=O)C(F)(F)F)s2)cc1,-0.02%
10,CC1=C(C(N)=O)C(c2ccc(F)cc2)n2nc(CCCO)nc2N1 (centres undefined),12.2%
11,COc1ccccc1NC(=O)CSc1nnc(Cn2nnc(-c3ccccc3)n2)n1-c1ccccc1,-7.79%
12,COC(=O)[C@@H]1C[C@@]2(O)[C@@H](O)[C@@H](O)[C@@H](O)C[C@H]2N1Cc1ccc(C)s1,-2.84%
13,COc1cc(CNc2ncn[nH]2)ccc1OCc1ccccc1C,-2.6%
14,Cc1cccc(NC(=S)N2CCCC(c3nc4ccccc4[nH]3)C2)c1 (centres undefined),0.09%
15,CN(C(=O)CC(NC(=O)c1ccccc1)(c1ccccc1)c1ccccc1)c1ccccc1,-19.3%
16,O=C(NC(=S)Nc1cccc(-c2ccc(CO)o2)c1)c1cccs1,3.14%
17,CCOCCCNC(=O)Cc1cc(=O)[nH]c(=O)[nH]1,-0.88%
18,NC(=O)C[n+]1cccc(C(N)=O)c1,-0.67%
19,CC(=O)c1cccc(NC(=O)CN2C(=O)c3cccnc3Oc3ccc(Cl)cc32)c1,-2.67%
20,CC(=O)Nc1cc(-c2ccccc2F)cn2c(-c3cccc(C(F)(F)F)c3)cnc12,3.33%
